The source made the active and inactive calls.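 How the source made its calls: active means valid curve fit, half-maximal dose at most 10 µM, and binding change across doses at least 30%; inactive means the rest.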
Each compound was assayed on Rab7 GTPase, wild type (Canis lupus familiaris) (assay: Rab7 wildtype GTP binding inhibitors, SAR follow-up, Cdc42 probe extension project, biochemical, dog Rab7, bead multiplex flow cytometry, round 1 (AID 588393)). Details: GST-Rab7 beads, Bodipy-FL-GTP binding, EDTA; series mostly up to 100 µM; % response (GTP binding): at the top concentration.

% response (GTP binding), inactive:
O=C(C#Cc1ccccc1)c1cccc([N+](=O)[O-])c1 101%, NS(=O)(=O)c1ccc(N2N=C(c3ccccc3)CC2c2ccccc2)cc1 (stereo not drawn) 90.4%, COc1ccc(C2CC(c3ccccc3)=NN2c2ccc(S(N)(=O)=O)cc2)cc1 (stereo not drawn) 94.1%

From PubChem BioAssay AID588393 (NMMLSC, 2011)
